Assay results from PubChem BioAssay.
Activity calls are given as the source filed them.

Legend:
[1] = binders of probe aFSTL3 on microarray, primary screen, stem cell growth factor project, biochemical, small-molecule microarray, fluorescence 635/667 (AID 1064); settings: higher = more signal;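 further: measures binding of the biotinylated anti-FSTL3 antibody to printed compounds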
[2] = binders from COS7 lysate, DM2A8 probe, primary screen, torsin A project, cell lysate, small-molecule microarray, fluorescence 635/667 (AID 1065); settings: higher = more signal, COS7 lysate expressing mutant human TOR1A
[3] = binders of probe aFGF2 on microarray, primary screen, stem cell growth factor project, biochemical, small-molecule microarray, fluorescence 635/667 (AID 1067); settings: higher = more signal;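 further: measures binding of biotinylated aFGF2 protein to printed compounds on slides; z-score merges feature fluorescence and signal-to-noise across triplicate slides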
[4] = binders of probe aFGF10 on microarray, primary screen, stem cell growth factor project, biochemical, small-molecule microarray, fluorescence 635/667 (AID 1071); settings: higher = more signal;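 further: score merges 667 nm spot intensity and signal to noise from triplicate slides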
[5] = target: Neurogenic locus notch homolog protein 2 (Homo sapiens) (UniProt Q04721); experiment: Notch2 binders on small-molecule microarrays, primary screen, biochemical, small-molecule microarray, 635 nm fluorescence, stem cell growth factors (AID 1073); settings: Notch2 binding, higher = more signal
[6] = target: Pro-neuregulin-1, membrane-bound isoform (Homo sapiens) (UniProt Q02297); experiment: NRG1 binders on small-molecule microarrays, primary screen, psychiatric disease protein project, biochemical, small-molecule microarray, fluorescence 635/667 (AID 1075); settings: NRG1 binding, 635 nm fluorescence, higher = more signal;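 further: score combines 667 nm spot fluorescence with signal to noise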
[7] = tested on: Neuregulin-1 EGF-like domain; experiment: binders of neuregulin-1 EGF-like domain, primary screen, biochemical, small-molecule microarray, 635 nm fluorescence (AID 1081); settings: small-molecule microarray binding, higher = more signal;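 further: binding of the protein to compounds printed on small-molecule microarray slides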
[8] = FRG1 promoter luciferase signal modulators, primary screen, FRG1 inhibition for FSHD, cell-based, C2C12 myotubes, firefly/Renilla luciferase, luminescence (AID 1084); settings: higher = more signal, called active from +8 up or from −8 down
[9] = binders of probe aFST on microarray, primary screen, stem cell growth factor project, biochemical, small-molecule microarray, fluorescence 635/667 (AID 1086); settings: higher = more signal;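 further: score merges 667 nm fluorescence with signal-to-noise of each printed compound spot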
[10] = binders of probe aHhip on microarray, primary screen, stem cell growth factor project, biochemical, small-molecule microarray, fluorescence 635/667 (AID 1087); settings: higher = more signal;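 further: score merges spot fluorescence at 667nm with spot signal to noise ratio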
[11] = tested on: PRMT1 (protein arginine N-methyltransferase 1); experiment: PRMT1 binders on small-molecule microarrays, primary screen, biochemical, small-molecule microarray, 635 nm fluorescence (AID 1088); settings: small-molecule microarray binding, higher = more signal;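 further: binding of Prmt1 protein to compounds spotted on small-molecule microarray slides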
[12] = yeast growth modulation, basal conditions, primary screen, YJM789 clinical isolate, OD600, 24 h (AID 1089);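 further: growth of clinical yeast isolate S. cerevisiae YJM 789 seeded 1000 cells per well; test concentration not given here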; settings: S. cerevisiae YJM789 growth, higher = more signal, called active from +8 up or from −8 down
[13] = fission yeast growth modulation, primary screen, strain 972, OD600, 24 h, no modulator (AID 1090);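 further: basal condition with compound alone and no growth modifier present; test concentration not given here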; settings: S. pombe 972 growth, higher = more signal, called active from +8 up or from −8 down
[14] = S. cerevisiae growth modulation with rapamycin, primary screen, strain BY4716, OD600, 96 h (AID 1091); settings: higher = more signal, called active from +8 up or from −8 down; further: test concentration not given here
[15] = target: Torsin-1A-interacting protein 2 (Homo sapiens) (UniProt Q8NFQ8); experiment: LULL1 binders on small-molecule microarray, primary screen, cell lysate, human LULL1 lysate, 635/667 nm fluorescence (AID 1092); settings: hLULL1 lysate binding, 635 nm fluorescence, higher = more signal;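 further: probe is lysate of COS7 cells overexpressing human LULL1; score merges per-feature 667 nm fluorescence with signal-to-noise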
[16] = E. coli growth modulation, two-sided OD650, primary screen, E. coli filamentation project, strain DRC41, 24 h (AID 1093); settings: OD650, 24 h, higher = more signal, called active from +8 up or from −8 down;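 further: MC1000 strain lacking acrAB efflux and sulA so SOS filamentation is blocked; test concentration not given here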
[17] = small-molecule microarray binders of probe aLefty2, primary screen, biochemical, biotinylated probe, 635/667 nm fluorescence (AID 1094); settings: higher = more signal;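 further: score merges spot fluorescence near 667 nm with spot signal-to-noise ratio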
[18] = tested on: Noggin (protein binding on small-molecule microarray); experiment: Noggin binders on small-molecule microarray, primary screen, biochemical, 635/667 nm fluorescence (AID 1095); settings: 635 nm fluorescence, higher = more signal;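 further: score merges 667 nm feature fluorescence with signal to noise over triplicate slides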
[19] = target: Neurogenic locus notch homolog protein 3 (Homo sapiens) (UniProt Q9UM47); experiment: NOTCH3 binders on small-molecule microarray, primary screen, biochemical, 635/667 nm fluorescence (AID 1096); settings: NOTCH3 binding, 635 nm fluorescence, higher = more signal
[20] = small-molecule microarray binders of probe aEGFR, primary screen, biochemical, biotinylated probe, 635/667 nm fluorescence (AID 1097); settings: higher = more signal;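 further: probe is a biotinylated anti-EGFR antibody binding compounds printed on slides; score combines fluorescence near 667 nm and signal to noise of each spot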

Chain of Neurogenic locus notch homolog protein 2 (Homo sapiens) (Q04721 whole entry, looked up, canonical isoform): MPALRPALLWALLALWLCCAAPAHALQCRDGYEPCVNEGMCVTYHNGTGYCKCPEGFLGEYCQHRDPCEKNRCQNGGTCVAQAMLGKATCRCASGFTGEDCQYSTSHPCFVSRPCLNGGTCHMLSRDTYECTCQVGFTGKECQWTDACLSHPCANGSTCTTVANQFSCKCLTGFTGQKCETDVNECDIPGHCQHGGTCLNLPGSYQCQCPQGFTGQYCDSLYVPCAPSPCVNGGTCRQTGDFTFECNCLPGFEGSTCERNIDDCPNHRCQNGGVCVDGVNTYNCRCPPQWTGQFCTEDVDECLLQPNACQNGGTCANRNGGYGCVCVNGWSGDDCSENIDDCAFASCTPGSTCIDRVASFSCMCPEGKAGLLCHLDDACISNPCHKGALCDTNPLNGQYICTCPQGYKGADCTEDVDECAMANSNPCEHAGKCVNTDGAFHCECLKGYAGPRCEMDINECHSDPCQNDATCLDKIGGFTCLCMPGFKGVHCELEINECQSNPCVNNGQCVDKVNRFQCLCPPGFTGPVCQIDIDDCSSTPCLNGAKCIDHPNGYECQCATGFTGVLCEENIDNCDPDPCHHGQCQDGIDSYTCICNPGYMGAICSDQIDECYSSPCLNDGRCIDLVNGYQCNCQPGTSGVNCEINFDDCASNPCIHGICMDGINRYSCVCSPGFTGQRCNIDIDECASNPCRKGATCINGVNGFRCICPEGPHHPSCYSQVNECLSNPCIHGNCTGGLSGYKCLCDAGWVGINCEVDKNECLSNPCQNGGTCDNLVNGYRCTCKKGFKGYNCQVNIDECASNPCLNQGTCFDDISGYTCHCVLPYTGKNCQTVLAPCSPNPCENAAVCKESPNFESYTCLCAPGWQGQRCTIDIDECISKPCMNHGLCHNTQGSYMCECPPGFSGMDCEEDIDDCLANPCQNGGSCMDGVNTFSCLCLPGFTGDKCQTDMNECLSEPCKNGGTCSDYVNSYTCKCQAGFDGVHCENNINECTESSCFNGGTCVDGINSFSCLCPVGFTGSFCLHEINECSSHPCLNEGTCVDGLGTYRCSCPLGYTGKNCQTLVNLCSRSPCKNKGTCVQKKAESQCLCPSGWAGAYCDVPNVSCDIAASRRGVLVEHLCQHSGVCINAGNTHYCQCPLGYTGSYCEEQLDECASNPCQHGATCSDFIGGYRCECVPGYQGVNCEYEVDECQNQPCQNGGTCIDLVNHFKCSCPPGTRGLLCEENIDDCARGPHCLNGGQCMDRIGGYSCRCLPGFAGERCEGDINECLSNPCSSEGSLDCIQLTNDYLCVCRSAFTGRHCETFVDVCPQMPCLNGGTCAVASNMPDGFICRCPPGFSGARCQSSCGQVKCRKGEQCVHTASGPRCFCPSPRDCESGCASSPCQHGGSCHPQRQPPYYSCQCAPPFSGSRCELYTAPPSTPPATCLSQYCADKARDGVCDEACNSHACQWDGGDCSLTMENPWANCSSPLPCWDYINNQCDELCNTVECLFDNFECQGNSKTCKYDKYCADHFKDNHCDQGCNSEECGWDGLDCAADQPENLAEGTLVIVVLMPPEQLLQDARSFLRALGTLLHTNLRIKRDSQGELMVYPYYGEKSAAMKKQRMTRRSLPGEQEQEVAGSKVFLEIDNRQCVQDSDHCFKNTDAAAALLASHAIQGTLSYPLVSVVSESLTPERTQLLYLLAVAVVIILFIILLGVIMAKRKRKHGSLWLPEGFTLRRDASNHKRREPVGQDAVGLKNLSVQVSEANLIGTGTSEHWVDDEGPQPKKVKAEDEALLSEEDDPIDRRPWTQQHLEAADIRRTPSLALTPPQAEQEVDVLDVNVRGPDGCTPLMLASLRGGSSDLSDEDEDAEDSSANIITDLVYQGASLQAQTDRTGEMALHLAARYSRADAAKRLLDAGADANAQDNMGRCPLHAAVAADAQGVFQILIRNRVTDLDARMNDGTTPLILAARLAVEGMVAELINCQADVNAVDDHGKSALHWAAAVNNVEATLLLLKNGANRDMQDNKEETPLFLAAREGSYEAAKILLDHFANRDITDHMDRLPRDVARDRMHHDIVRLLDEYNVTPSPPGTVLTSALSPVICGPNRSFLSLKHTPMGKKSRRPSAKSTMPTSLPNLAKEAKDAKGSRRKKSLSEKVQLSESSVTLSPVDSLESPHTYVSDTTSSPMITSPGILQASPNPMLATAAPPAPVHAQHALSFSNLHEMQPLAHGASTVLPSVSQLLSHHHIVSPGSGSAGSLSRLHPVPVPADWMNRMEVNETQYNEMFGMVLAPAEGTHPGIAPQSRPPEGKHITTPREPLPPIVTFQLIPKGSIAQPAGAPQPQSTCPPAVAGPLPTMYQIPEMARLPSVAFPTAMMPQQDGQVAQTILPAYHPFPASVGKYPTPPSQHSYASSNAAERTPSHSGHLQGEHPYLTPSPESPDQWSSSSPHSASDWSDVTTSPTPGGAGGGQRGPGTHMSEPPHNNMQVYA
Chain of Neurogenic locus notch homolog protein 3 (Homo sapiens) (Q9UM47 whole entry, looked up): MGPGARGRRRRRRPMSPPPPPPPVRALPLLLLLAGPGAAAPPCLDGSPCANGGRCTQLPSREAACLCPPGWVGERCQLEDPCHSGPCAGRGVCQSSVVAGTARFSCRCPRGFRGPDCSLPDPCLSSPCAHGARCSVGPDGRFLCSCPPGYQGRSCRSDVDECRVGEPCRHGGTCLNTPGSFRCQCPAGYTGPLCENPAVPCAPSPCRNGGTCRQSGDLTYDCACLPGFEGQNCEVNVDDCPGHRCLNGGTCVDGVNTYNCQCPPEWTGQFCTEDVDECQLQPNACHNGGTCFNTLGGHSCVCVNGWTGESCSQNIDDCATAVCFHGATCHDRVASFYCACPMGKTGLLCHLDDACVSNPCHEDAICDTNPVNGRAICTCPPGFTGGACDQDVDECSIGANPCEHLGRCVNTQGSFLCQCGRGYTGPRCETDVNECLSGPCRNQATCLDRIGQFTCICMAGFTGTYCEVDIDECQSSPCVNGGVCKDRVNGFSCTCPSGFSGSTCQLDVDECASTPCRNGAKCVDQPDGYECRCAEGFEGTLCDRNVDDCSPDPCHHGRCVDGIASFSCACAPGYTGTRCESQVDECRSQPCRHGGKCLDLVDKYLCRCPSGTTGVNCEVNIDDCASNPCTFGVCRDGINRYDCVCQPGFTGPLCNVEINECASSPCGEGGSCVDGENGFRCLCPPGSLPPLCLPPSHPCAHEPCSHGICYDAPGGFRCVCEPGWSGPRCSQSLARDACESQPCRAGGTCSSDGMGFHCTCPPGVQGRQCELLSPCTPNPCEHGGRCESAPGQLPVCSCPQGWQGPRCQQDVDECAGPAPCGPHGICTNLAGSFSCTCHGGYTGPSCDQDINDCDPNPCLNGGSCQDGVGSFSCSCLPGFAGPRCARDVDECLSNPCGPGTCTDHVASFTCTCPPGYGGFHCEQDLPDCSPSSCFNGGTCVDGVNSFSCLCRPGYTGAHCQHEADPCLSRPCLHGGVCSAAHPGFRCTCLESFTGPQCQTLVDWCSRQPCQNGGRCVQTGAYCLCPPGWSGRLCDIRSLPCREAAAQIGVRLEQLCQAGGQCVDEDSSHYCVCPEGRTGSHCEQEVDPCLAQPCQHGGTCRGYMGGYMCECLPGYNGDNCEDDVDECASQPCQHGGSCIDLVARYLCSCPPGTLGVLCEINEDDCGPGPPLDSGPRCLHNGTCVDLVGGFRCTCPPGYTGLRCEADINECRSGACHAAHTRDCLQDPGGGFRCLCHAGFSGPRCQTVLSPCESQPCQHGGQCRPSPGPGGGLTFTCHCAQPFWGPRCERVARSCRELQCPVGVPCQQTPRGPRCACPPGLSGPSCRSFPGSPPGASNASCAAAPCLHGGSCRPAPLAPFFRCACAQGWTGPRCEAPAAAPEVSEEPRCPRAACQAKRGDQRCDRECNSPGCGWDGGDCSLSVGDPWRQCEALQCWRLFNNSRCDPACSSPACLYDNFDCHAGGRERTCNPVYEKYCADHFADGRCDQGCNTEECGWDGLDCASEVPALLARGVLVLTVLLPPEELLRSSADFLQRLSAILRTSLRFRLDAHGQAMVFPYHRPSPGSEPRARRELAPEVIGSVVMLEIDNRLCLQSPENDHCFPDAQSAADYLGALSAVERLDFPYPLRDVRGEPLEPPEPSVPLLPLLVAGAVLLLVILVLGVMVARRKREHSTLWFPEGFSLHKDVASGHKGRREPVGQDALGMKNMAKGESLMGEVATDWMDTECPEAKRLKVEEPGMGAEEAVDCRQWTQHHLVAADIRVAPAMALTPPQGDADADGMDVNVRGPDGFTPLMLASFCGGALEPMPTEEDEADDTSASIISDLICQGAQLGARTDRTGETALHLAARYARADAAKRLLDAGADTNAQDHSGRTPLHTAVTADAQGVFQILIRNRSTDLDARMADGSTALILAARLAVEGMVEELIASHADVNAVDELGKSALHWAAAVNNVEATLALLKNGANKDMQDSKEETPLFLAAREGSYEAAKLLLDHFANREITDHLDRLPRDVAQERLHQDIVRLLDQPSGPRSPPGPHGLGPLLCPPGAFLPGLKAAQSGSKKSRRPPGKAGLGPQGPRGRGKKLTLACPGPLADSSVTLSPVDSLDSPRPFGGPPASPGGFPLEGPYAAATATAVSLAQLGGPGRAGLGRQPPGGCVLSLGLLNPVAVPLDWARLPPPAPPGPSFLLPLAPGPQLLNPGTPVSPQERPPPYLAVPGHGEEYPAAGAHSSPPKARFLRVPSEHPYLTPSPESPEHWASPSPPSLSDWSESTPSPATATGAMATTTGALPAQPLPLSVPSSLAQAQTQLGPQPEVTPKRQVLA

SMILES | composite z-score [1] | composite z-score [2] | composite z-score [3] | composite z-score [4] | composite z-score [5] | composite z-score [6] | composite z-score [7] | z-score [8] | composite z-score [9] | composite z-score [10] | composite z-score [11] | z-score [12] | z-score [13] | z-score [14] | composite z-score [15] | z-score [16] | composite z-score [17] | composite z-score [18] | composite z-score [19] | composite z-score [20]
O=C1C[C@H](c2ccccc2)[C@H](c2ccc(Br)cc2)O1 | -0.295 | 0.246 | -0.0761 | 0.289 | 0.0429 | -0.482 | -0.293 | -0.78 (inactive) | 0.133 | -0.0994 | -0.146 | -3.83 (inactive) | -11.8 (active) | -1.84 (inactive) | -0.247 | 0.421 (inactive) | -0.224 | 0.401 | -0.489 | -0.17
C[C@@H]1CC[C@@H](C(=O)O)N[C@H]1c1cccc(N2CCOCC2)c1 | -0.406 | 0.179 | -0.0428 | 0.268 | 0.887 | 0.0719 | 0.251 | -1.79 (inactive) | 0.253 | -0.134 | -0.618 | 0.395 (inactive) | -0.623 (inactive) | -0.591 (inactive) | 0.879 | 1.64 (inactive) | -0.106 | 0.377 | 0.597 | -0.106
COc1ccc(COC(=O)NN=C2C[C@@H](O)[C@@H](O)[C@@H]3[C@@H]4C(=O)N([C@@H](C)c5ccccc5)C(=O)[C@@H]4CC[C@@H]23)cc1 | -0.513 | 0.419 | -0.114 | 0.042 | 0.199 | 0.0605 | -0.38 | 0.497 (inactive) | 0.275 | -0.0994 | -0.0948 | -0.735 (inactive) | 0.207 (inactive) | -0.206 (inactive) | -0.0022 | 0.918 (inactive) | 0.0378 | 0.574 | 0.128 | -0.103
CC(CCN1CCCc2nc(C)c(C)cc21)=NOC[C@@H](C)[C@H](OCc1ccccc1)C(C)C | -0.247 | -0.325 | -0.15 | -0.0055 | -0.766 | -0.162 | -0.995 | -0.14 (inactive) | -0.342 | 0.236 | -0.0185 | -2.02 (inactive) | -1.8 (inactive) | -0.788 (inactive) | 1.4 | -0.287 (inactive) | -0.286 | -0.187 | -0.763 | -0.183
CCOC(=O)[C@H](Cc1ccccc1)NC(=O)CCC1CC(OC(=O)NCc2ccc3c(c2)OCO3)CC2(CCCC(COC(=O)NCCc3ccc(Cl)cc3)O2)O1 (stereo not given in full) | -0.415 | 0.388 | -0.114 | 0.351 | 0.832 | 0.107 | 0.918 | -0.327 (inactive) | -0.18 | -0.0994 | 1.55 | -1.93 (inactive) | -0.616 (inactive) | 0.376 (inactive) | 1.78 | -0.698 (inactive) | -0.148 | 0.819 | 1.16 | -0.081
